Bioassay records from PubChem.
Vaccinia mCherry = vaccinia inhibition (mCherry reporter); 0.63% of 310,000 active; Potency, µM (highest dose often 36.5 µM), for the others: at the top dose activity change, negative = inhibition, hits mostly inhibitors; Vaccinia virus mCherry reporter infection, fluorescence; calls by dose curve; tested in A549 cells; further: nearly all actives have a fitted effect of over 35% in size
FMDV inh = antivirals against foot and mouth disease virus | FMDV antiviral cell-based qHTS | Potency, µM (series often up to 57.9 µM), for the others: at the top dose activity change, negative = inhibition, most hits filed as inhibitors | 1.2% of 410,000 active; calls by dose curve; tested in HEK293T cells; further: read-out not given here; nearly all actives have a fitted effect of over 45% in size
HCV inhibitor = HCV inhibition; Huh7.5.1 HCVcc-Cre infection, luciferase reporter, 44 h; Potency, µM (highest dose often 41.8 µM), without a hit: at the top dose activity change, negative = inhibition, hits mostly inhibitors; 3.4% of 340,000 active; active means well fitted inhibition curve with a large enough effect; inconclusive means small, poorly fitted or top-dose-only effect, or another doubt; inactive means no such curve, though single readings can be large or run the other way
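Whole-lifecycle infectious HCVcc-Cre system; cells 1,000/well, compound then virus (~0.5 moi) added 4 h after plating, 44 h culture. Luciferase read 15 sec following 15 min substrate incubation, room temp.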
Vaccinia Venus = vaccinia inhibition (Venus reporter); AID 720580; 0.46% of 330,000 active; Vaccinia virus Venus reporter expression, fluorescence; Potency, µM (titrated, usually from 36.5 µM), without a hit: at the highest dose activity change, negative = inhibition, actives largely listed as inhibitors; calls by dose curve; tested in A549 cells; further: nearly all actives have a fitted effect of over 30% in size
Marburg entry inh = Marburg virus entry inhibition; 1.8% of 300,000 active; Potency, µM (doses to about 37.8 µM), for the others: at the top dose activity change, negative = inhibition, usual class: inhibitors; Marburg virus pseudotyped entry inhibition, cell reporter; calls by dose curve; tested in HEK293 cells
Lassa entry inh = inhibitors of Lassa virus binding or cell entry; Lassa virus pseudotype entry inhibition, cell reporter; Potency, µM (highest dose often 37.9 µM), without a hit: at the highest dose activity change, negative = inhibition, actives largely listed as inhibitors; 1.2% of 300,000 active; calls by dose curve; tested in HEK293 cells; further: nearly all actives have a fitted effect of over 50% in size
Starred values were filed as active, the others as inactive; i = inactive; ? = inconclusive; / = no result given; [ ] = remark or other dose. A selection: hits, their analogues and other compounds. The true share with any hit is near 5.3%. On the % scale 0 is the no-effect control and ±100 the full control effect; potency means the concentration at half of the fitted maximal effect.

SMILES	Vaccinia mCherry	FMDV inh	HCV inhibitor	Vaccinia Venus	Marburg entry inh	Lassa entry inh
CCOC(=O)c1c(NC(=O)COC(=O)Cc2ccccc2[N+](=O)[O-])sc(C(=O)N(C)C)c1C	-14%	-12%	10µM*	-10%	-4%[46.1 µM]	1%
CCOC(=O)c1c(NC(=O)/C=C/C(=O)O)sc(C)c1-c1ccc(Cl)cc1	/	?	-12%	/	/	/
CCOC(=O)Nc1ccc(NS(=O)(=O)c2ccc(C)cc2)cc1	-7%	42%	?	-23%	-20%	12µM*
COc1ccc(NC(=O)c2csc(Cc3ccc(Cl)cc3)n2)cc1	/	-5%	-3%	/	/	/
CCOC(=O)N1CCN(Cc2nc3cc([N+](=O)[O-])ccc3n2C(C)C)CC1	-13%	?	/	-10%	4%[46.1 µM]	2%[46.1 µM]
CCC1CCC(C(=O)NC(C(=O)Nc2cccc(OC)c2)C(C)C)CC1 (centres undefined)	-19%	-4%	/	-20%	?	14%[46.1 µM]
Cc1nccn1CCC(=O)NC1CC(C)(C)Cc2c1cnn2-c1ccccc1 (centres undefined)	-16%	-20%	/	4%	/	/
Brc1ccc(-c2csc(NNC3=NCCCCC3)n2)cc1	/	29%	?	/	-13%	?
CC1=C[C@@H](COCc2ccccc2)O[C@@]2(C1)C(=O)Nc1cccc(Br)c12	/	/	/	/	9%[14.2 µM]	?
CCCCC1CCC(C(=O)N(CC(C)C)c2c(N)n(CCCC)c(=O)[nH]c2=O)CC1 (centres undefined)	-12%	-27%	?	-6%	-6%	17%[46.1 µM]
CC1CC(C)CN(CCCSc2ccccc2)C1 (centres undefined)	-23%	-2%	-14%	-15%	2.9µM*	?
OC(COc1c(F)cc(Br)cc1F)CN1CCc2ccccc2C1 (centres undefined)	/	-17%	2%	/	/	/
CN1CCN(C(=O)c2ccccc2N(Cc2ccccc2)S(=O)(=O)c2ccccc2)CC1	/	-23%	-7%	/	?	-21%
Cn1cc(CN2CCC(C(=O)NC(c3ccc(-c4ccccc4)cc3)c3cnccn3)CC2)c2ccccc21 (centres undefined)	?	0%	/	11µM*	/	/
Cc1ccccc1CN(C)Cc1cc(=O)oc2c(C)c(C)ccc12	-28%	?	?	-6%	4µM*	2.8µM*
O=C(Cc1ccc(Cl)cc1)Nc1ncc([N+](=O)[O-])s1	-18%	-2%	-11%	-18%	?	-1%
Cc1ccc2nc(NC(=O)c3ccccn3)sc2c1	22µM*	8.9µM*	?	?	?	/
O=C(c1ccc(Cn2c(=O)[nH]c3ccccc3c2=O)cc1)N1CCN(c2ccccn2)CC1	-14%	0%	-16%	-20%	10%	-7%
CC[C@@H](C)[C@H]1O[C@]2(CC[C@@H]1C)C[C@@H]1C[C@H](C/C=C(/C)[C@H](O[C@@H]3C[C@H](OC)[C@H](O[C@@H]4C[C@H](OC)[C@@H](O)[C@H](C)O4)[C@H](C)O3)[C@@H](C)/C=C\C=C3CO[C@@H]4[C@H](O)C(C)=C[C@@H](C(=O)O1)[C@]34O)O2 (tested in a mixture with another compound)	/	-16%	/	/	/	/
COc1cc(/C=C(\C#N)c2nc3ccccc3[nH]2)c([N+](=O)[O-])cc1OCc1ccccc1	/	-24%	7.1µM*	-12%	?	?
NC(=O)C1(N2CCCCC2)CCN(C(=O)Nc2ccc(F)cc2)CC1	-5%	-19%	/	-1%	-5%[46.1 µM]	?
CCCCn1c(N)c(N(CCC(C)C)C(=O)COC(=O)Cc2ccc(Cl)cc2)c(=O)[nH]c1=O	-9%	-28%	-15%	-11%	13µM*	?
Cc1cnc2ccccc2c1/C=C/c1ccc(N(C)C)cc1	-26%	/	/	-19%	/	/
O=S(=O)(CCSc1nc2ccccc2s1)c1nc2ccccc2s1	/	8.9µM*	?	/	?	?
COc1ccc(N)cc1-n1c(C)ccc1C	?	3%	0.71µM*	-16%	?	-1%[46.1 µM]
SMILES	Vaccinia mCherry	FMDV inh	HCV inhibitor	Vaccinia Venus	Marburg entry inh	Lassa entry inh
CC(=O)C1=C(C)N(Cc2ccccc2)C(=O)NC1CCc1ccccc1 (centres undefined)	/	/	/	/	?	17%[14.3 µM]
CCOc1ccccc1NC(=O)N1CCN(S(=O)(=O)c2ccc3c(ccn3C)c2)CC1	-24%	0%	/	-3%	6%[46.1 µM]	-2%[46.1 µM]
O=C(O)c1ccc(C(=O)Nc2ccc(F)cc2)cc1	-5%	-8%	9%	1%	/	/
O=C(NC(=S)N1CCN(c2nc(-c3ccccc3)cs2)CC1)c1cncc(Br)c1	/	-28%	-9%	/	/	/
CCOc1nc(-c2ccccc2)ccc1-c1noc(COC)n1	/	-11%	10µM*	/	16%	?
Cc1ccsc1C1C(C#N)=C(N)Oc2n[nH]c(C)c21 (centres undefined)	-1%	32µM*	16%	-12%	?	-4%
COc1cc(NC(=O)c2cccs2)c(OC)cc1NC(=O)Cc1ccccc1	-22%	-1%	35µM*	-18%	1%[46.1 µM]	/
O=C(CSc1nnc(-c2ccncc2)n1Cc1ccco1)Nc1nc(-c2ccccc2)cs1	-10%	18µM*	10µM*	-30%	?	-20%
Cc1ccc(C(=O)N/C(=C\c2ccc(-c3cccc([N+](=O)[O-])c3)o2)C(=O)NCCCN(C)C)cc1	?	-8%	?	?	?	?
N#CC(C(=O)C1CCCCC1)c1nc2ccccc2[nH]1 (centres undefined)	-28%	/	10µM*	-28%	1%	-20%
COc1ccc(C(=O)Nc2ccc(NC(=O)c3ccccn3)cn2)cc1	-23%	4%	-20%	-6%	-2%[46.1 µM]	?
CCc1ccc(CNC(=O)CCCn2c(=O)c3cccn3c3cccnc32)cc1	/	-14%	10µM*	/	/	/
Cc1ccc(OCCCCCCN2CCNCC2)c(Br)c1	-12%	-19%	?	-26%	13µM*	?
Cc1nn(-c2ccccc2)c(Cl)c1/C=C(\C#N)C(=O)NC(C)C	-3%	25µM*	?	5%	-5%	-25%
COc1ccc(N2CCN(C(=O)c3ccc(CNS(=O)(=O)c4ccc(C)cc4)cc3)CC2)cc1	-23%	-28%	13µM*	-26%	?	?
O=C(CSc1c2c(nc3cc(Cl)ccc13)CCCC2)NCc1ccccc1Cl	-17%	?	/	-20%	?	?
Cc1ccc(C(C)(C)C)c(OCCOCCN2CCCC2)c1	-23%	7%	?	-11%	12µM*	?
Cc1cc(C)n(C(=O)/C(C#N)=N/Nc2cc(Cl)cc(Cl)c2)n1	?	?	10µM*	?	/	/
CCOc1ccccc1NC(=O)c1ccoc1C	-6%	2%	6.3µM*	1%	10%	12%
COc1ccc(NS(=O)(=O)c2ccc(NC(=O)c3ccc(CN4CCOCC4)cc3)cc2)cc1	?	-28%	1.4µM*	-25%	?	?
COCOc1ccc(Br)cc1C(=O)[C@@H]1O[C@@H]1c1cccc(OC)c1	/	/	/	/	-17%[14.2 µM]	/
Oc1ccccc1-c1cc(-c2ccccc2)no1	/	10%	-19%	-8%	?	?
CC1CCCN(CCOCCOc2ccc(Br)cc2Cl)C1 (centres undefined)	i	?	?	-23%	16µM*	?
COc1ccc(CN(C)C(=O)c2cccc(C(=O)N(C)Cc3ccc(OC)cc3)c2)cc1	/	-24%	11µM*	/	1%	/
O=C(NCCCN1CCN(c2ccccc2F)CC1)c1ccc2nc(CCc3ccccc3)oc2c1	-12%[7.34 µM]	?	/	-15%[7.34 µM]	/	-24%[46.1 µM]
CCSc1ncc(Cl)c(C(=O)Nc2nc3ccc(S(C)(=O)=O)cc3s2)n1	-10%	-22%	/	-17%	?	-11%[46.1 µM]
CCCCOC(=O)Nc1ccc(N2CCCCC2)cc1	-17%	4%	23%	-11%	?	8.9µM*
